Reference: PubChem BioAssay (NCI)
Compounds without any hit were thinned out: in the full panel of roughly 79,000, 15% have a hit. The source made the active and inactive calls. Rule as the data show it: active = growth inhibition above about 70%; inactive = the rest.

Experiment: NCI Yeast Anticancer Drug Screen. Data for the sgs1 mgt1 strain (AID 161);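 also: 0% = growth of cultures given vehicle only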
Details: S. cerevisiae sgs1 mgt1 strain, at 50.0 µM, stronger effect = higher value
Method: Growth inhibition of yeast strains with defined genetic alterations is measured as a screen for potential anti-cancer activity. Selected strains with alterations in DNA damage repair or cell cycle control were exposed to compounds and growth inhibition was measured relative to vehicle treated controls. The strain used in this assay is sgs1 mgt1

**Q.** Which growth inhibition does the source give for CCCCCC1(C(C)C)C(=O)NC(=O)NC1=O here?
**A.** Its growth inhibition is 1.5% (inactive).

**Q.** With O=C(Nc1ncn[nH]1)C(Cl)(Cl)Cl as the compound, how does the growth inhibition read?
**A.** The growth inhibition was -7.15% (inactive).

**Q.** Which growth inhibition does the source give for CC(=O)CC(C)C(=O)O (stereo not given) (tested in a mixture with another compound) here?
**A.** Its growth inhibition is -16.6% (inactive).

**Q.** For O=c1oc2cc(O)ccc2c(O)c1C(c1ccc2ccccc2c1)c1c(O)c2ccc(O)cc2oc1=O, which growth inhibition is on record?
**A.** Its growth inhibition is 36.7% (inactive).

**Q.** With COc1ccc2c(c1OC(C)=O)-c1cc(OC(C)=O)cc3c1C(C2)NCC3 (stereo not given) as the compound, how does the growth inhibition read?
**A.** The growth inhibition was -5.7% (inactive).

**Q.** With CCCCOP(=O)(O)OCCCC.[V] as the compound, how does the growth inhibition read?
**A.** The growth inhibition was -1.55% (inactive).

**Q.** For O=[As](O)(O)CC(Br)CBr (stereo not given), which growth inhibition is on record?
**A.** The growth inhibition was 5.95% (inactive).

**Q.** Which growth inhibition does the source give for Nc1nc(=S)nc(N)[nH]1 here?
**A.** The growth inhibition was -7.9% (inactive).

**Q.** With CC(N)Cc1c[nH]c2ccccc12 (stereo not given) as the compound, how does the growth inhibition read?
**A.** Its growth inhibition is 1.1% (inactive).

**Q.** Which growth inhibition does the source give for ICc1nc2ccccc2[nH]1 here?
**A.** Its growth inhibition is 3.65% (inactive).

**Q.** Which growth inhibition does the source give for CC12CCC(OC3OC(CO)C(O)C(O)C3O)C=C1CCC1C2CCC2(C)C(c3ccc(=O)oc3)CCC12 (stereo not given) here?
**A.** The growth inhibition was 46.3% (inactive).

**Q.** With CC(=O)[CH-]C(C)=O.O=[N+]([O-])O.[NH-]C1CCCCC1[NH-].[Pt+4] (stereo not given) as the compound, how does the growth inhibition read?
**A.** Its growth inhibition is 94.3% (active).

**Q.** For CCCCN(CCCC)C(=O)C1C=C2c3cccc4[nH]cc(c34)CC2N(C)C1 (stereo not given), which growth inhibition is on record?
**A.** The growth inhibition was -11.2% (inactive).

**Q.** Which growth inhibition does the source give for C1=CC2C=CC(C=C1)[PH+]2c1ccccc1.[C-]#[O+].[C-]#[O+].[C-]#[O+].[C-]#[O+].[C-]#[O+].[Cr] (stereo not given) here?
**A.** Its growth inhibition is -9.25% (inactive).

**Q.** For CCOP(=O)(OCC)C(C)(C)OC(=O)NC#N, which growth inhibition is on record?
**A.** The growth inhibition was -36.2% (inactive).

**Q.** For CCC1([N+](=O)[O-])COP(=O)(NCc2ccncc2)OC1 (stereo not given), which growth inhibition is on record?
**A.** The growth inhibition was -5.95% (inactive).

**Q.** Which growth inhibition does the source give for NCC(Cc1ccccc1)P(=O)(O)O (stereo not given) here?
**A.** The growth inhibition was -26.4% (inactive).

**Q.** For CCCCOCCOC(=O)CCl, which growth inhibition is on record?
**A.** The growth inhibition was 33% (inactive).

**Q.** For O=c1[nH]c(=O)c2[nH]c(N=Nc3ccc(N(CCCl)CCCl)cc3)nc2[nH]1, which growth inhibition is on record?
**A.** The growth inhibition was 34.6% (inactive).

**Q.** With CC(Br)[N+](=O)[O-] (stereo not given) as the compound, how does the growth inhibition read?
**A.** Its growth inhibition is 5.4% (inactive).

**Q.** With Cc1ccc([NH-])c([NH-])c1.[Cl][Pt+2][Cl] as the compound, how does the growth inhibition read?
**A.** The growth inhibition was 30.4% (inactive).

**Q.** Which growth inhibition does the source give for N#Cc1cccnc1 here?
**A.** Its growth inhibition is 4.1% (inactive).

**Q.** With O=C(O)C(O)(c1ccccc1)c1ccsc1 (stereo not given) as the compound, how does the growth inhibition read?
**A.** Its growth inhibition is -8.6% (inactive).

**Q.** Which growth inhibition does the source give for CCOP(=O)(OCC)C(O)C(C)C (stereo not given) here?
**A.** Its growth inhibition is 5.2% (inactive).

**Q.** For C=C(Nc1nc2ccc(C)cc2s1)C(=O)C(CC)C(=O)C(CC)CC1C(=O)NC(=O)NC1=O (stereo not given), which growth inhibition is on record?
**A.** The growth inhibition was 4.35% (inactive).

**Q.** With CC(=O)OC(C[N+](=O)[O-])C(Cl)(Cl)Cl (stereo not given) as the compound, how does the growth inhibition read?
**A.** The growth inhibition was 2.25% (inactive).

**Q.** For CCCCOP(=O)(/C=C/c1cccs1)OCCCC, which growth inhibition is on record?
**A.** Its growth inhibition is 79% (active).

**Q.** Which growth inhibition does the source give for CCCCCCCCCCCCCCCC[As](=O)(O)CCCCCCCCCCCCCCCC here?
**A.** The growth inhibition was -17.8% (inactive).

**Q.** Which growth inhibition does the source give for O=C=Nc1ccc(Br)cc1 here?
**A.** Its growth inhibition is 15.8% (inactive).

**Q.** For O=C(O)/C=C/C(=O)O.[Ni], which growth inhibition is on record?
**A.** The growth inhibition was -28.1% (inactive).

**Q.** Which growth inhibition does the source give for CC(C)(C)c1cc2c(=O)o[s+]3oc(=O)c(c1)c23 here?
**A.** Its growth inhibition is 6.75% (inactive).

**Q.** With C=C(C)c1ccccc1 (tested in a mixture with another compound) as the compound, how does the growth inhibition read?
**A.** Its growth inhibition is -19.9% (inactive).

**Q.** For O=C(c1ccccc1)P(C(=O)c1ccccc1)C(=O)c1ccccc1, which growth inhibition is on record?
**A.** The growth inhibition was 8.2% (inactive).

**Q.** For O=C(O)C1CCCN1[N+](=O)[O-] (stereo not given), which growth inhibition is on record?
**A.** The growth inhibition was -5.15% (inactive).

**Q.** Which growth inhibition does the source give for O=NNc1cccc(NN=O)n1 here?
**A.** Its growth inhibition is -34.1% (inactive).

**Q.** For CCN(CC)C(=O)CCNC(C)Cc1c[nH]c2ccccc12 (stereo not given), which growth inhibition is on record?
**A.** The growth inhibition was 39.9% (inactive).

**Q.** Which growth inhibition does the source give for COC(=O)C1c2cc(OC)c(OC)cc2C(=O)N2CCc3cc4c(cc3C12)OCO4 (stereo not given) here?
**A.** The growth inhibition was 0.65% (inactive).

**Q.** With C[CH2][Sn]([CH2]C)([S]c1nc(O)cc(=O)[nH]1)[S]c1nc(O)cc(=O)[nH]1 as the compound, how does the growth inhibition read?
**A.** Its growth inhibition is -18.1% (inactive).

**Q.** Which growth inhibition does the source give for N#CC(C#N)=Cc1cccc(F)c1 here?
**A.** Its growth inhibition is 19.4% (inactive).

**Q.** With CC12CCC3C4CCC(=O)C=C4CCC3C1CC1CC(=O)OC12 (stereo not given) as the compound, how does the growth inhibition read?
**A.** Its growth inhibition is 0.4% (inactive).
